Assay outcomes as filed in PubChem BioAssay.
A selection: hits, their analogues and other compounds. The true share with any hit is near 0.75%.
uPA surface inh – blocks generation of uPA at the cell surface | AID 540303 | Potency, µM (doses to about 38.3 µM), for inactives: top-dose activity change, negative = inhibition, hits mostly inhibitors | cell surface uPA generation assay, qHTS | 330,000 compounds, 0.31% hits; active = well fitted inhibition curve with a large enough effect; inconclusive = small, poorly fitted or top-dose-only effect; inactive = no such curve, though single readings can be large or run the other way; tested in mouse RAW 264.7 cells; note: potency is the fitted concentration of half-maximal effect; % is set by controls: 0 for no effect and ±100 for the full control effect; nearly all actives have a fitted effect of over 55% in size
TCR act – activators of T cell receptors. primary human leukocytes, anti-CD3, IL-2 HTRF, 48 h. Potency, µM (highest dose often 9.22 µM), for inactives: top-dose activation of IL-2 secretion, actives largely listed as activators. 330,000 tested, under 10 active. AID 504894; note: % of control where 0% means no effect
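Compounds are tested in HTS on primary human leukocytes co-incubated with a-CD3 beads for 48 hr. IL-2 output is measured by time-resolved FRET.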
PKM2 act – PKM2 (human) enzyme activation; AID 1631; Potency, µM (highest dose often 57.5 µM), without a hit: at the top dose activation, most hits filed as activators; P14618; 260,000 compounds, 0.34% hits; purified PKM2, Kinase-Glo ATP luminescence, activation; response scale: 0% is enzyme alone, no compound; note: potency is the fitted concentration of half-maximal effect; % is set by controls: 0 for no effect and ±100 for the full control effect; nearly all actives have a fitted effect of over 55% in size
Target sequence (P14618 whole entry, looked up): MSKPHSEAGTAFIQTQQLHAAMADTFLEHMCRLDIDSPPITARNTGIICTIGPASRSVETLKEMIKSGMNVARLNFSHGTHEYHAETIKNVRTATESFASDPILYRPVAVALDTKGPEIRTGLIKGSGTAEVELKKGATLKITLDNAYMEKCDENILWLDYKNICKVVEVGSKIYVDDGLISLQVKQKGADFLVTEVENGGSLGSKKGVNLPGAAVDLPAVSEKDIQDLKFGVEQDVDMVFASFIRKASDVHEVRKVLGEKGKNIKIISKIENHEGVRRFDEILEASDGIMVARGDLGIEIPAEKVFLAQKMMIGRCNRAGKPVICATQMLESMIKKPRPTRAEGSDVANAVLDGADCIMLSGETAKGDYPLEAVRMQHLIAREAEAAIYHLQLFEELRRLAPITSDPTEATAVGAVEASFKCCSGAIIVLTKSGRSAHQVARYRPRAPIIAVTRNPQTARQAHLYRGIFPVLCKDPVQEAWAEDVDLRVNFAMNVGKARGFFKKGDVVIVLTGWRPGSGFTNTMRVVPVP
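hPK-M2, >95% pure; 0.1 mM ADP / 0.5 mM PEP final; imidazole pH7.2 buffer w/ 7 mM MgCl2, 50 mM KCl; 1 h RT; Kinase-Glo lum. Intermediate enzyme activity for dual inhibitor/activator qHTS.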
TSHR antagonist – human thyrotropin receptor antagonism; P16473; TSHR-expressing cells, TSH-stimulated cAMP HTRF, 2 h; hits give low values; activity change, negative = inhibition, % at 11.5 µM; 330,000 compounds, 0.2% hits; AID 504810;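 active = activity change below a set negative limit, meaning inhibition stronger than a set level, cut at about -70% in these data; inconclusive = activity change between two set negative limits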; note: % is set by controls: 0 for no effect and ±100 for the full control effect
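Inhibition of cAMP made by TSHR-expressing cells under TSH stimulation (4nM final, EC80; 2 h, 37 deg C) is quantified with a one-step lysis HTRF kit, anti-cAMP cryptate versus cAMP-d2.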
* hit, by the source's call; ! = a repeat was not active; [ ] = another dose, or the depositor's remark. Unless noted, calls come from the whole dose curve; as a rule, active = well fitted curve in the direction sought with a large enough effect; inconclusive = small, poorly fitted or top-dose-only effect, or another doubt; inactive = no such curve, though single readings can be large; an effect the other way counts as inactive or inconclusive.

For COc1ccc(/C=C2\CCCc3c2nc2ccccc2c3C(=O)O)cc1OC the results were PKM2 act 24% and TSHR antagonist 2.
For c1ccc(-c2cn3c(n2)-c2ccccc2C3)cc1 the results were uPA surface inh 6.3µM*, TCR act 0%[46.1 µM], PKM2 act -29% and TSHR antagonist 0.
For CC(C)c1nn2c(=O)cc(O)nc2s1 the results were uPA surface inh 3%, TCR act 5%[46.1 µM], PKM2 act 6% and TSHR antagonist 9.
Screening CCOc1ccc(N(CC(=O)Nc2cc(C)cc(C)c2)S(C)(=O)=O)cc1 returned uPA surface inh 3%, TCR act 2% and TSHR antagonist -73*.
`CCc1ccccc1NC(=O)CN1CCN(C(=O)CNC(=O)c2ccc(-c3ccccc3)cc2)CC1` gave uPA surface inh 3.2µM*, TCR act 1% and TSHR antagonist -10.
`COc1cc2c(cc1OC)C1O[C@](CCCCN3C(=O)c4ccccc4C3=O)(C2)Oc2c1c(=O)oc1ccc(F)cc21` gave PKM2 act 0%[11.5 µM].
Screening CC(=O)Nc1cccc(NC(=O)CSc2ccc(-c3cccnc3)nn2)c1 returned uPA surface inh -3%, TCR act 4%, PKM2 act 32µM* and TSHR antagonist -2.
For Cc1ccccc1NC(=O)c1cc2ccccn2n1 the results were uPA surface inh inconclusive, TCR act -1%, PKM2 act -29% and TSHR antagonist -84*.
For CC(C)(C)c1cc(C(=O)N2CCc3ccccc3C2)ccn1 the results were uPA surface inh 7.9µM*, TCR act 1% and TSHR antagonist -8.
Cc1onc(-c2ccccc2)c1CNS(=O)(=O)c1cccc(Cl)c1 was read as uPA surface inh 6%, TCR act -3%, PKM2 act 32µM* and TSHR antagonist 14.
For CCOc1ccnc2c1c(=O)n(Cc1cc(OC)cc(OC)c1)c(=O)n2C the results were uPA surface inh 5%, TCR act -1% and TSHR antagonist -140*.
Screening COc1cc2c(cc1OC)C1O[C@](CCCCN3C(=O)c4ccccc4C3=O)(C2)OC2=C1C(=O)c1ccccc1C2=O returned PKM2 act 1%[11.5 µM].
CS(=O)(=O)c1ccc(Cl)c(NC(=O)c2cc(=O)[nH]c3ccc(S(=O)(=O)N4CCOCC4)cc23)c1 was read as uPA surface inh -2%, TCR act 1% and TSHR antagonist 2.
Screening CN(C)c1ccc(-c2nc3ccccc3c(=O)[nH]2)cc1 returned uPA surface inh 1.4µM*, TCR act 7%, PKM2 act -23% and TSHR antagonist -1.
O=S(=O)(c1ccc(OCC2CO2)cc1)c1ccc(OCC2CO2)cc1 (stereo not drawn) was read as uPA surface inh 5.6µM*, TCR act 3%, PKM2 act inconclusive and TSHR antagonist 8.
Screening CCCN1C(=O)C(=O)c2cc(Cl)ccc21 returned uPA surface inh 5.6µM*, TCR act 4% and TSHR antagonist -6.
CN(C)c1ccc(C=Nc2ccc(N(C)C)cc2)cc1 was read as uPA surface inh -7%, TCR act inconclusive, PKM2 act -8% and TSHR antagonist -39.
Screening CCCOc1cccc(C(=O)Nc2ccc3c(c2)OCCO3)c1 returned uPA surface inh 10µM*, TCR act 5%, PKM2 act 2%[11.5 µM] and TSHR antagonist -8.
Screening O=C(NCCN1C(=O)S/C(=C\c2ccc(Cl)cc2Cl)C1=O)C1=COCCO1 returned uPA surface inh inconclusive, TCR act -1% and TSHR antagonist -11.
Screening O=[N+]([O-])c1nn(-c2ccccc2)n(O)c1=NC1CCN(Cc2ccccc2)CC1 returned uPA surface inh -12%, TCR act 0%, PKM2 act -1% and TSHR antagonist -1.
`Cc1[nH]c2ccccc2c1C(=O)CSc1ccccc1` gave uPA surface inh 1%, TCR act 5%[46.1 µM], PKM2 act inconclusive and TSHR antagonist -7.
Cc1ccc(C)c(NC(=O)c2cc3ccccn3n2)c1 was read as uPA surface inh -25%, TCR act -6%, PKM2 act -8% and TSHR antagonist -5.
For Cc1cccc(C(=O)N[C@H](C(=O)Nc2nc3ccccc3[nH]2)C(C)C)c1 the results were uPA surface inh 2.8µM*, TCR act -3%, PKM2 act -1% and TSHR antagonist 7.
For CC(C)C(=O)N=C1SC2CS(=O)(=O)CC2N1Cc1ccccc1 (stereo not drawn) the results were uPA surface inh 6%, TCR act -2%[46.1 µM], PKM2 act -5% and TSHR antagonist -4.
`COCCN(C(=O)COC(=O)C(C)(C)Oc1ccc(Cl)cc1)c1c(N)n(Cc2ccccc2)c(=O)[nH]c1=O` gave uPA surface inh inconclusive and TCR act 2%.
O=C(Nc1ccc(Cl)c(S(=O)(=O)N2CCOCC2)c1)c1ccc(OCC2CCCO2)cc1 (stereo not drawn) was read as uPA surface inh -12%, TCR act -5%, PKM2 act 1% and TSHR antagonist -87*.
`O=C(Cn1[nH]c(=O)c2ccccc2c1=O)NNC(=O)c1ccccc1` gave uPA surface inh 6%, TCR act -8%, PKM2 act 3% and TSHR antagonist 0.
`COc1ccccc1Nc1cc2cc(Br)ccc2c(=O)[nH]1` gave uPA surface inh 3.2µM* and TCR act 5%.
For O=C1c2ccccc2NC(c2ccc(-c3ccccc3F)o2)N1O (stereo not drawn) the results were uPA surface inh inconclusive, TCR act -3% and TSHR antagonist 8.
`CC(=O)O[C@H]1C2OC(=O)C(C)=C2[C@@H]2OC(=O)[C@]3(CCC4OC41C)OC23` (stereo partly drawn) gave uPA surface inh 7.1µM*, TCR act -7%, PKM2 act -4% and TSHR antagonist 11.
`Cn1c(=O)c2c(nc(CN3CCN(Cc4ccccc4)CC3)n2Cc2cccc(Cl)c2)n(C)c1=O` gave uPA surface inh -27%, TCR act -3%, PKM2 act 2% and TSHR antagonist -5.
Screening Cn1c(Cn2cnc(Cl)c2Cl)nc2ccccc21 returned uPA surface inh 1%, TCR act -6%, PKM2 act 25µM* and TSHR antagonist 11.
CCOc1ccc(CC(=O)NCC(=O)NCc2cc(=O)n(C)c(=O)n2C)cc1 was read as uPA surface inh 1%, TCR act -1%, PKM2 act inconclusive and TSHR antagonist 2.
COc1cc(/C=N/Nc2nncn2N)ccc1OCc1c(C)no[n+]1[O-] was read as uPA surface inh 11µM*, TCR act 6%, PKM2 act -4% and TSHR antagonist 3.
For CC(=O)c1cccc(NC(=S)N2CCN(S(=O)(=O)c3ccccc3)CC2)c1 the results were uPA surface inh -10%, TCR act -4%, PKM2 act 0% and TSHR antagonist 1.
Screening CC(C)(C)SCCNC(=O)CN1C(=O)c2cccc3cccc1c23 returned uPA surface inh 0%, TCR act 1%, PKM2 act -1%[11.5 µM] and TSHR antagonist -6.
